Assay outcomes: PubChem, National Center for Advancing Translational Sciences (NCATS)
LMNA splice mod – changes lamin A minigene splicing in HeLa cells; Potency, µM (series often up to 46.1 µM), without a hit: top-dose ratio change, negative = inhibition, most hits filed as inhibitors; HeLa LMNA splicing GFP/RFP minigene ratio, 48 h; 200,000 tested, 0.01% active; active = well fitted inhibition curve with a large enough effect in the signal ratio, with a control signal flat, not every such curve was filed as active; inconclusive = small, poorly fitted or top-dose-only effect, or effect the other way, or a change in a side signal; the % refers to the signal ratio; also: potency is read from the fitted curve at half-maximal effect
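Read-out is the ratio of GFP to DsRed2 object intensity, acquired by 488 nm laser-scanning cytometry on HeLa lamin A-EGFP minigene reporter cells. Compound incubation 48 hrs at 37 °C in Opti-MEM with 2% FBS; DMSO 0.5% final.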
HPGD inh – blocks human HPGD enzyme activity; purified HPGD, NADH fluorescence kinetic, PGE2 substrate; AID 894; P15428; 150,000 tested, 4.3% active; Potency, µM, for inactives: at the top dose activity change, negative = inhibition, usual class: inhibitors; also: potency is read from the fitted curve at half-maximal effect
Target sequence (P15428 whole entry, looked up): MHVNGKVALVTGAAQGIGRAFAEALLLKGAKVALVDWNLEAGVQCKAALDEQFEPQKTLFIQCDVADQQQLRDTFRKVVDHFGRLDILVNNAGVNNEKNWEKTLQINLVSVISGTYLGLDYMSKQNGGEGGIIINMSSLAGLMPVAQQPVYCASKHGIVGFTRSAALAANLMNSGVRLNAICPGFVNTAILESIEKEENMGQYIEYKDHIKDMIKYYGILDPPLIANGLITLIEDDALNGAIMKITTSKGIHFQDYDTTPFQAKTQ
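20 nM HPGD preincubated 15 min at room temperature with compound in 50 mM Tris-HCl pH 8, 0.01% Tween 20. Started with 1 mM NAD+ and 30 uM prostaglandin E2; NADH fluorescence (360/450 nm) read 5 times over 30-s intervals, last minus first.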
Luc counter – counter-screen: inhibitors of Kinase-Glo firefly luciferase. Potency, µM (series often up to 38.3 µM), for inactives: at the highest dose activity change, negative = inhibition, usual class: inhibitors. AID 1379. Q27757. Kinase-Glo luciferase, ATP luminescence, 8 min. 200,000 tested, 0.28% active; active = well fitted inhibition curve with a large enough effect; inconclusive = small, poorly fitted or top-dose-only effect; also: potency is read from the fitted curve at half-maximal effect; nearly all actives have a fitted effect of over 60% in size
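Luminescence was the read-out, taken after 8-minute incubation at ambient temperature. Luciferase turned over luciferin with 10 uM ATP in imidazole pH 7.2 buffer containing KCl, MgCl2, Tween 20 and BSA.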
ALDH1A1 block – inhibitors of human aldehyde dehydrogenase 1A1; P00352; Purified ALDH1A1, NADH fluorescence, propionaldehyde substrate; Potency, µM (highest dose often 75.3 µM), without a hit: at the highest dose activity, negative = inhibition, hits mostly inhibitors; 220,000 tested, 7.3% active; AID 1030;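 also: potency is read from the fitted curve at half-maximal effect; plate controls were no enzyme wells and a reference inhibitor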
Target sequence (P00352 whole entry, looked up): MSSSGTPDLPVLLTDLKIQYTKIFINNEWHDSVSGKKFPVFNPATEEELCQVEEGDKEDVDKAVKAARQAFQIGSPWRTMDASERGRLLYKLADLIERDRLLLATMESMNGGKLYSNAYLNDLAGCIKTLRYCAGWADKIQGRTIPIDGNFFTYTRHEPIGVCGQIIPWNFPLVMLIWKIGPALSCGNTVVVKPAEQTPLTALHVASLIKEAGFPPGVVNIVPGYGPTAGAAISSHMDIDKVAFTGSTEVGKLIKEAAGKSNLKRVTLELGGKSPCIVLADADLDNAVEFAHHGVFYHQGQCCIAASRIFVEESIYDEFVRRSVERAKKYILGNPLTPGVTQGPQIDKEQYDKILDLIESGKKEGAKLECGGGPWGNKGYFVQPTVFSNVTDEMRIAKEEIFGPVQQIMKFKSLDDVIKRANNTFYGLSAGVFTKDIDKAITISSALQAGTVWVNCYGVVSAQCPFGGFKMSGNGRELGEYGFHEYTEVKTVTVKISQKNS
PNC assembly inh – perinucleolar compartment assembly inhibition; activity change (PNC), negative = inhibition, % at 10 µM; PC3M PTB-GFP, PNC prevalence imaging, 16 h; stronger effect = lower value; 140,000 tested, 3.1% active;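 active = readout at or below -70, meaning at least 70% loss of cells showing the perinucleolar compartment, a nuclear body marking cancer cells; inconclusive = readout between -30 and a set limit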;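 also: plate controls were DMSO wells for no effect and camptothecin positive control wells for full effect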
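Compounds are pinned in duplicate onto adhered PC3M cells stably expressing GFP-tagged PTB and incubated 16 h at 37 C. Cells are then fixed, nuclei stained with Hoechst, and PNC-positive cells counted.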
* marks the source's active call; other numbers are inactive results; ? = inconclusive; . = not tested or not shown; [ ] = remark or other dose. Shown are actives, neighbours in structure and some others; about 10% of the full set was active somewhere. Unless noted, calls follow the shape of the dose curve; as a rule, active = well fitted inhibition curve with a large enough effect (not every such curve was filed as active); inconclusive = small, poorly fitted or top-dose-only effect, or another doubt; inactive = no such curve, though single readings can be large or run the other way. Unless noted, % is scaled to controls: 0 for no effect and ±100 for the full control effect.

SMILES	LMNA splice mod	HPGD inh	Luc counter	ALDH1A1 block	PNC assembly inh
CCc1cnc2c(c1SCC(=O)Nc1ccc(OC)c(OC)c1)c(=O)n(C)c(=O)n2C	-6.4%[46 µM]	.	.	.	.
O=C(Nc1ccccc1)Nc1cccc(C(F)(F)F)c1	.	.	0.9%	-2.3%	.
CCOc1ccc(Cc2onc3c2C(=O)CCC3)cc1OCC	.	.	0.5%	1.2%	.
CC(Sc1nc(-c2ccccc2)cc(C(F)(F)F)n1)C(=O)NCc1ccco1 (stereo not drawn)	-4.5%	-11.1%	-2.5%	-9.4%	-16.6
O=C(Cn1[nH]c(=O)c2ccccc2c1=O)Nc1ccc(-c2nnc3n2CCCCC3)cc1	7.0%	3.55µM*	0.1%	14.1µM*	-5.2
O=C(COc1ccccc1[N+](=O)[O-])N/N=C/c1ccc(O)c([N+](=O)[O-])c1	-1.1%[46 µM]	.	-0.3%	25.1µM*	.
O=S(=O)(c1ccc(NC(=S)N/N=C/c2ccc(N3CCOCC3)cc2)cc1)N1CCOCC1	?	?	-1.3%	?	-12.9
CCn1c(SCC(=O)N/N=C/C=C/c2ccco2)nnc1-c1ccccc1	?	-10.0%	0.6%	17.8µM*	?
Cc1oc(-c2ccc3c(c2)OCCO3)cc1C(=O)NCC(=O)O	1.0%[46 µM]	.	-1.7%	?	.
CC(=O)Nc1ccc(NC(=S)Nc2ccc(F)cc2)cc1	-3.8%[46 µM]	.	-1.9%	1.4%	.
COCCN(Cc1cc2cc(C)cc(C)c2nc1Cl)C(=O)Nc1ccccc1	?	-10.2%	3.5%	-5.2%	60.5
N#Cc1ccsc1NC(=O)CSc1ncn[nH]1	2.7%	-17.1%	0.5%	-7.8%	-23.4
O=S(=O)(c1ccc(Cl)s1)N1CCN(Cc2ccccc2)CC1	?	-8.0%	-1.0%	6.1%	-82.9*
Cc1oc2cc(O)cc(O)c2c(=O)c1-c1ccc2c(c1)OCCCO2	?	-29.1%	-3.8%	15.8µM*	7.3
Cc1cc(C)cc(NC(=O)CC(C)n2nc(C)cc2C)c1 (stereo not drawn)	-18.6%[46 µM]	.	.	.	.
O=C(Nc1ccc(O)cc1)C1CCCO1 (stereo not drawn)	-1.4%	-3.4%	11.7%	18.1%	-27.0
N#Cc1c(SCC(N)=O)nc(-c2ccccc2)c2c1CCCC2	?	-6.7%	-2.1%	22.4µM*	-26.3
Cn1cccc1C(=O)OCC(=O)c1cc2ccccc2o1	-1.5%	28.2µM*	-5.6%	?	3.3
COc1ccc(C)cc1NC(=O)C(Cc1ccccc1)NS(=O)(=O)c1cccs1 (stereo not drawn)	-15.6%[46 µM]	.	.	.	.
N#C/C(=C\c1ccncc1)c1nc2ccccc2c(=O)[nH]1	?	.	-0.8%	7.94µM*	.
CCn1c(CNc2ccc(F)cc2)nnc1SCC(=O)OC1CCCCC1	-1.5%	15.8µM*	-2.1%	?	-113.7*
COC(=O)c1cc(CNC(=O)c2cccc(Cl)c2)ccc1OC	-9.6%	-14.1%	7.5%	3.4%	-88.9*
CCn1ccc2cc(S(=O)(=O)N3CCC(C(=O)NCc4ccc(OC(C)C)cc4)CC3)ccc21	-13.8%[46 µM]	.	.	.	.
Nc1cc(-c2ccncc2)c[nH]c1=O	?	?	-13.4%	11.2µM*	?
CCOc1ccc(CC(=O)C2C(=O)CC(C)(C)CC2=O)cc1OCC	0.4%	-15.9%	-0.2%	7.94µM*	5.5
SMILES	LMNA splice mod	HPGD inh	Luc counter	ALDH1A1 block	PNC assembly inh
Cc1ccc(S(=O)(=O)c2c(Nc3ccccc3)sc(C(=O)c3ccc4c(c3)OCO4)c2N)cc1	-6.6%[46 µM]	.	.	.	.
CC1C/C(=N\NC(=O)c2ccc(NS(=O)(=O)c3ccc(Br)cc3)cc2)CC(C)(C)C1 (stereo not drawn)	-3.8%	-5.6%	-5.2%	3.55µM*	?
O=C(Oc1ccc(OC(=O)c2ccco2)c(S(=O)(=O)c2ccc(Br)cc2)c1)c1ccco1	?	28.2µM*	-0.8%	?	-100.0*
O=c1cc(-c2ccccc2O)oc2ccc3ccccc3c12	.	-1.5%	?	3.0%	.
COc1ccc(CCNC(=O)c2ccc(-c3ccc([N+](=O)[O-])cc3)o2)cc1OC	?	-8.0%	5.8%	10µM*	23.0
COc1ccc(C(=O)N2CCN(C(=O)c3ccncc3)CC2)cc1	4.6%[0.0737 µM]	-6.8%	6.2%	9.4%	64.9
Cc1ccc(-n2c(C)cc(C(=O)NS(=O)(=O)c3ccc(C)cc3)c2C)cc1	-8.7%	-14.4%	4.0%	-1.1%	?
COc1cc(CC(=O)NCc2ccco2)cc(OC)c1OC	6.8%	-4.3%	-0.3%	-1.2%	37.3
Cc1cccc(/C=C2/SC(=O)N(Cc3ccccc3)C2=O)n1	4.3%	-3.9%	-2.2%	6.31µM*	30.9
Nc1nc(SCC(=O)Nc2cc(C(F)(F)F)ccc2N2CCOCC2)n[nH]1	13.7%[46 µM]	.	0.6%	22.4µM*	.
COc1ccc(-c2nn(-c3ccccc3)cc2/C=C(\C#N)S(=O)(=O)c2ccccc2)cc1OC	-0.6%	-22.2%	-1.8%	8.91µM*	42.1
CC(CCc1ccccc1)NC(=O)Cc1ccccc1 (stereo not drawn)	11.2%	-12.2%	-0.8%	-2.5%	-21.6
Cc1ccccc1OCC(=O)NN1C(=O)C2C3C=CC(O3)C2C1=O (stereo not drawn)	6.3%[46 µM]	.	-1.1%	8.91µM*	.
Cc1ccc2c(C(=O)CN3CCCCC3CCO)c(C)[nH]c2c1 (stereo not drawn)	1.3%	-7.8%	-1.9%	?	3.7
O=C(c1cccc(Cl)c1)N1CCC(N2CCC(C(=O)N3CCOCC3)CC2)CC1	.	.	.	-9.3%	.
COc1ccc2c(c1)CCc1c(C(=O)NCc3ccc(Cl)cc3)noc1-2	6.1%	-2.4%	2.8%	12.6µM*	12.2
Cc1c(C(=O)Nc2cccc(Cl)c2)c2ccccn2c1CCc1ccncc1	?	?	0.1%	?	-17.7
Cc1nnc(SC(C)C(=O)NC2CCCc3ccccc32)n1-c1ccccc1 (stereo not drawn)	-3.6%	.	.	6.3%	?
COc1ccc2sc(N3C(=O)C4CC=C(C)CC4C3=O)nc2c1 (stereo not drawn)	-9.2%	-13.0%	2.4%	12.6µM*	?
Cc1cc(N2CCN(C(=O)c3ccco3)CC2)n2ncnc2n1	6.0%	-14.6%	1.2%	-12.2%	7.8
COc1ccc(OCC(=O)N/N=C(\C)CC(=O)Nc2ccc(OC)cc2[N+](=O)[O-])cc1	?	.	2.4%	20µM*	.
OCCC1CN(CCCn2cccn2)CCN1Cc1ccccc1 (stereo not drawn)	2.1%[46 µM]	.	2.1%	-8.4%	.
N#Cc1c(NC(=O)CSc2ncc(-c3ccccc3)n2CC2CCCO2)sc2c1CCCC2 (stereo not drawn)	?	-13.9%	-0.4%	?	-23.1
O=S(=O)(c1ccc(NC(=S)N/N=C/c2c3ccccc3cc3ccccc23)cc1)N1CCOCC1	.	.	1.1%	10µM*	.
Cn1c(SCc2ccc(Cl)cc2)nnc1C1CC1	-6.5%[46 µM]	.	-2.1%	11.9µM*	.
COC(=O)C1CCN(c2csc3ccc(Cl)cc3c2=O)CC1	5.7%[46 µM]	.	.	.	.
N#Cc1ccc(CN2CCC3(CC2)CCN(S(=O)(=O)c2ccccc2)CC3)cc1	.	-4.5%	-4.2%	?	.
